# Source: PubChem BioAssay AID1918969 (ICCB-Longwood Screening Facility, Harvard Medical School, 2023)
# Several values for one entry are separate records, joined by “and”; a condition that tells them apart may be missing. Equal entries are not always repeated. Among all 190,000 compounds or so, about 280 (0.15%) were called active. Rule as the data show it: active = inhibition above about 27% (passing the limit was not always enough); inactive = the rest. This excerpt belongs to a sample that is enriched for actives.
# Tested on: HCMV UL50-UL53 nuclear egress complex (human cytomegalovirus)
# Experiment: inhibitors of HCMV UL50-UL53 interaction, biochemical, HTRF (AID 1918969)
# Details: normalized percent inhibition, stronger effect = higher value, concentration not given here
row,SMILES,inhibition
1,O=C(Cc1csc(NC(=O)NC2CCCC2)n1)NCCc1c[nH]c2ccccc12,-1.1% (inactive)
2,CCOC(=O)c1noc2ncnc(N(CC)c3ccccc3)c12,-26.1% (inactive)
3,Cc1nc(Nc2ccc(NC(=O)C(C)(C)C)cc2)cc(N(C)C)n1,7.9% (inactive)
4,CC(C)Nc1nc(-c2ccccc2O)nc2ccccc12,54.6% (active)
5,CNC(=O)COC(=O)c1ccc(Br)o1,-3.2% (inactive)
6,COc1cc(=O)[nH]c(SC(C)C(=O)Nc2ccccc2)n1 (stereo unspecified),-5.6% (inactive)
7,Cc1cccc(NC(c2ccccn2)c2ccc3cccnc3c2O)n1 (stereo unspecified),-53.1% (inactive)
8,Cn1c(=O)n(C)c2cc(N3CCOCC3)c(NS(=O)(=O)c3ccc4c(c3)CCCC4)cc21,-20% (inactive)
9,O=C(COc1ccc(-c2nc(-c3ccccc3)no2)cc1)N1CCCC1,-28.2% (inactive)
10,Cn1c2c(c3cc(C4CCCCC4)ccc31)CCCCC2=O,1.4% (inactive)
11,Nc1nnc2c([nH]c3ccccc32)c1-c1ccccc1,-61.1% (inactive)
12,Clc1cccc(-c2cc(-c3nc(-c4ccccc4)no3)[nH]n2)c1,-20.2% (inactive)
13,CCOc1cc(/C=C2/C(=O)N(c3nn[nH]n3)N=C2C)cc(Cl)c1OCC,-8.7% (inactive)
14,Cc1ccc(C(=O)NCC(=O)NC2CC2)cc1,-17.5% (inactive)
15,CNc1nc(OC)nc(N(C)C)n1,11.3% (inactive)
16,O=C(NN1C(=O)/C(=C/c2ccc(-c3ccc([N+](=O)[O-])cc3)o2)SC1=S)c1ccccc1[N+](=O)[O-],-1.8% (inactive)
17,CCN(CC)S(=O)(=O)c1ccc2c(c1)nc(CCC(=O)OCC#N)n2C,-6% (inactive)
18,Cc1noc(C)c1C(=O)c1c(C)[nH]n(-c2ccccc2)c1=O,-25.3% (inactive)
19,COC(=O)c1cc(S(=O)(=O)N2CCc3ccccc3C2)c[nH]1,-4.8% (inactive)
20,CC(C)N(C(=O)CNc1cc(Cl)ccc1Cl)c1ccccc1,-6.5% (inactive)
21,Cc1cc(NC(=O)c2ccc(N(C)C)cc2)no1,1.2% (inactive)

row,SMILES,inhibition
1,NC(=O)c1ccc2c3c(cccc13)CC2,-30.8% (inactive)
2,COc1ccc(OC)c(NC(=O)Cn2cnc3c2c(=O)n(C)c(=O)n3C)c1,-4.9% (inactive)
3,CCC(C)NS(=O)(=O)c1cc(C(=O)OC)n(C)c1C (stereo unspecified),-32.5% (inactive)
4,CC1=C(C(=O)OC2CCCC2)C(c2coc3ccc(C)cc3c2=O)C2=C(CC(c3ccco3)CC2=O)N1 (stereo unspecified),-3.1% (inactive)
5,Cc1cc(C)cc(NC2=NS(=O)(=O)c3ccccc32)c1,7.9% (inactive)
6,CC(Nc1nc(N2CCCC2)nc2ccccc12)c1ccccc1 (stereo unspecified),38.8% (inactive) and -22.4% (inactive)
7,O=C(Nc1ccc2sccc2c1)C1CC1,-0.1% (inactive)
8,Cc1c(C(F)(F)F)nc(-c2ccc(CN(C)C)cc2)[nH]c1=O,-18.3% (inactive)
9,CCOC(=O)c1c(C)oc2nc(COc3ncnc4c3cnn4-c3ccccc3)nc(N)c12,-27.9% (inactive)
10,CCc1ccccc1N1CC(c2nc3ccccc3n2CCCCOc2ccccc2)CC1=O (stereo unspecified),74.6% (active)
11,CCOc1cc(C=C2C(=O)NC(=O)NC2=O)ccc1OCCOCCOc1ccc(C)cc1,45.8% (active)
12,Cc1ccc(-n2ccnc(NCCc3ccccc3)c2=O)cc1,-0.4% (inactive)
13,CC1=NOC(=O)C1C(c1cccc(Br)c1)c1c(C)[nH]n(-c2ccccc2)c1=O (stereo unspecified),59.5% (active)
14,COCC(=O)Nc1nc2nc(-c3ccccc3)cc(=O)n2[nH]1,-6.9% (inactive)
15,CC(C)CSc1nccn2nc(-c3ccc(Cl)cc3)cc12,15.5% (inactive)
16,Cc1ccc(S(=O)(=O)C2(C(=O)N3CCc4ccccc43)CC2)cc1,1% (inactive)
17,NC(=O)c1ccc(-c2ccccc2)cc1C(N)=O,-28.2% (inactive)
18,COc1cc(OC)cc(C(=O)N2N=C(c3c(-c4ccccc4)c4cc(Br)ccc4[nH]c3=O)CC2c2ccco2)c1 (stereo unspecified),0.4% (inactive)
19,CCOCCCNC(=O)N1Cc2c(sc3c2CCCC3)-n2cccc2C1c1ccc(N(C)C)cc1 (stereo unspecified),-33.4% (inactive)
20,CCCCn1c(SCC(=O)N2CCCC2)nc2cn(C)nc2c1=O,-19.7% (inactive)
21,CCOC(=O)c1c(N)sc2c1CCC(Br)C2=O (stereo unspecified),-67.7% (inactive)

row,SMILES,inhibition
1,CCCCCCCCCCCCCCCC(=O)O[C@@H]1[C@@H](O)[C@@H](O)C([C@H](NC(=O)[C@@H]2C[C@@H](CCC)CN2C)[C@H](C)Cl)O[C@@H]1SC (stereo partly specified),-4.7% (inactive)
2,COc1cc(C=C2C(=O)NC(=O)NC2=O)ccc1OCCOc1ccc([N+](=O)[O-])cc1,1.5% (inactive)
3,Cc1ccc(-n2c(=O)c3c(n4c(SCC(N)=O)nnc24)-c2ccccc2CC32CCCCC2)cc1,-17.8% (inactive)
4,COC(=O)c1ccc(C)c(NS(=O)(=O)c2ccc3c(c2)c(=O)sn3C)c1,-31.7% (inactive)
5,CN(C)S(=O)(=O)c1ccc2nc(NC(=O)CN3C(=O)c4ccccc4C3=O)sc2c1,-36.1% (inactive)
6,NNC(=O)CCCc1nc2ccccc2s1,-31.3% (inactive)
7,Cc1cc(C(=O)CSc2ccc(S(=O)(=O)N(C)C)cn2)c(C)n1-c1ncn[nH]1,-15% (inactive)
8,N#CCSc1nnc(-c2ccccc2)c2ccccc12,-26.2% (inactive)
9,CCn1c(=O)c(=O)n(CC)c2cc(N3CCCCC3)c(NC(=O)c3ccc(Cl)cc3)cc21,62.9% (active)
10,C#CCn1c(O)c(N=NC(=O)c2cc(OC)c(OC)c(OC)c2)c2ccccc21,-43.6% (inactive)
11,O=C(Oc1ccccc1)c1cccc(C(=O)Oc2ccccc2)c1F,-13.9% (inactive)
12,Cc1ccc(N2C(=O)/C(=C/c3ccc(OCC(=O)O)c(Br)c3)C(=O)NC2=S)cc1,-28.5% (inactive)
13,O=C1c2ccccc2C(=O)C1c1ccccc1F,-3.9% (inactive)
14,CC(=O)N1c2ccc(S(=O)(=O)N3CCN(c4nc5ccccc5n5cccc45)CC3)cc2CC1C (stereo unspecified),-16.8% (inactive)
15,CCOc1ccc(N2C(=O)N(CC(=O)N3CCCCC3C)c3ccccc3S2(=O)=O)cc1 (stereo unspecified),-6.7% (inactive)
16,CCCC1O[C@@H]2CC3C4CCC5=CC(=O)C=CC5(C)C4[C@@H](O)CC3(C)[C@]2(C(=O)CO)O1 (stereo partly specified),-70.7% (inactive)
17,CCOC(=O)C1(c2ccccc2)CCCN1C(=O)CN1C(=O)c2ccccc2C1=O (stereo unspecified),-40.9% (inactive)
18,CC(C(=O)Nc1ccc(S(=O)(=O)N2CCCC2)cc1)N(C)Cc1ccc(F)cc1 (stereo unspecified),-5% (inactive)
19,CCCC(O)c1nc2ccccc2n1CCOc1ccccc1Cl (stereo unspecified),-14.3% (inactive)
